# ugtP null kill – growth inhibition of ugtP-null S. aureus, primary screen, RN4220 ugtP deletion, OD600; 16 h; growth inhibition, % (test concentration not listed); 330,000 compounds, 0.54% hits; in the data active = growth inhibition above about 68%;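 note: plate controls were untreated wells for no effect and antibiotic for full effect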
# PrPC TRFRET – inhibitors of human cell surface prion protein PrPC, primary screen, cell-based, TR-FRET | Major prion protein (Homo sapiens), P04156 | TR-FRET read-out | inhibition, % at 13.8 µM | 370,000 compounds, 0.43% hits; in the data active = inhibition above about 24%; note: 0% = median of the test wells and 100% = reference compound wells
# DUSP3 inh – VHR1 phosphatase inhibitors, primary screen, biochemical, absorbance, uHTS; recombinant VHR phosphatase, pNPP absorbance; inhibition, % at 13.3 µM; 290,000 compounds, 0.52% hits; AID 1654, 2009; in the data active = inhibition above about 50%
# Target sequence (P51452 whole entry, looked up): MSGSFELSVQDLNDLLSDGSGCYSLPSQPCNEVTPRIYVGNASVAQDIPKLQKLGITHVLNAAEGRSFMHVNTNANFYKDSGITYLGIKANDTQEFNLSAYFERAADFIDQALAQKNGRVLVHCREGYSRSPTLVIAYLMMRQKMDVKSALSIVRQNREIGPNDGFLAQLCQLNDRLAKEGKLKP
# PfHsp40 rescue – rescue of yeast from PfHsp40 toxicity, primary screen, S. cerevisiae, ATP luminescence | 340,000 compounds, 0.68% hits | S. cerevisiae expressing PfHsp40, growth rescue | AID 504582, 2011 | growth rescue, % at 12.5 µM; in the data active = growth rescue above about 28%, passing the limit was not always enough;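 note: yeast W303a lacking pdr1 and pdr3 grown in galactose medium; growth measured after three days at 30 °C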
# Sa RN4220 lethal – growth inhibition of S. aureus RN4220, primary screen, OD600. 16 h. inhibition, % (concentration not given with the values). 330,000 compounds, 0.33% hits. AID 1259311, 2017; in the data active = inhibition above about 85%;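 note: plate controls were untreated cells for no effect and reference antibiotic for full effect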
# * = called active by the depositor; . = no result shown. Compounds with a hit are over-represented: about 1.8% of the library has one in this group of screens.
SMILES,ugtP null kill,PrPC TRFRET,DUSP3 inh,PfHsp40 rescue,Sa RN4220 lethal
O=[N+]([O-])c1cc(CN2CCN(c3cccc(C(F)(F)F)c3)CC2)c2cccnc2c1O,86*,-13,-5,48*,61
CCc1ccc(C(=O)NN=Cc2ccncc2)s1,-3,.,.,.,-3
O=C(Cc1ccccc1[N+](=O)[O-])NNC(=O)Nc1ccc2c(c1)OCO2,3,-3,50*,-2,0
O=C1NC(=S)N(C2CC2)C(=O)/C1=C/c1ccc2c(c1)CCN2CCCCl,2,-5,3,63*,6
O=C1NC(=Cc2cccn2-c2ccccc2)C(=O)N1Cc1ccccc1F,57,.,.,.,7
O=C(c1ccc(C(=O)N2CCCc3ccccc32)s1)N1CCCc2ccccc21,-10,-4,38,51*,2
CC1CCc2c(C(=O)NCc3ccccn3)csc2C1 (stereo not given),5,0,5,-1,1
O=[N+]([O-])c1ccc(-c2cnc(SC(c3ccccc3)c3ccccc3)[nH]2)cc1,24,2,15,1,49
COc1cc2[nH]c(=S)nc(NC3CCCCCC3)c2cc1OC,-8,25*,16,-1,1
Cc1cc(NN=Cc2ccc(O)c(C)c2O)nc(-c2ccccc2O)n1,98*,.,.,.,99*
O=C(NCCCSc1ccccc1)c1cc(Br)ccc1O,81,1,5,196*,83*
Cc1cccc(Nc2nc(N)c([N+](=O)[O-])c(N3CCN(C)CC3)n2)c1,-11,-14,12,-1,0
CCc1ccc(C(=O)NC(=S)Nc2ccc(N3CCOCC3)cc2)cc1,89*,0,19,4,-3
CCOC(=O)C1C2COc3ccc(OC)cc3C2N2C(=O)c3cc(OC)c(OC)cc3NC(=O)[C@@]12C (stereo not given in full),0,.,.,.,2
CCN=C(NN=Cc1ccc([N+](=O)[O-])cc1)SC,3,.,.,.,5
CC(C)OCCCn1c(=O)c2ccccc2n2c(CCC(=O)O)nnc12,3,3,-10,-1,3
CCCCN(Cc1ccccc1)c1ncnc2nc[nH]c12,8,.,12,-1,2
Cc1sc2ncnc(NC(Cc3c[nH]c4ccccc34)C(=O)O)c2c1C (stereo not given),1,.,.,.,5
COC(OC)c1ccnc(-c2ccc(OC(C)=O)cc2)n1,2,5,2,52*,8
O=C(Nc1ccc(-n2cnnn2)cc1)C1CCCCC1,-9,0,52*,-1,-16
NCCCCC1NC(=O)c2cc([N+](=O)[O-])cc(I)c2SCC(C(N)=O)NC(=O)C(Cc2ccc(O)cc2)NC1=O (stereo not given),-3,.,.,.,-1
Cc1cc(C)n(CC(=O)NN=Cc2ccc([N+](=O)[O-])s2)n1,24,.,.,.,23
Cc1cccc(C)c1NC(=O)c1nc(S(=O)(=O)Cc2ccccc2)ncc1Cl,.,3,7,98*,.
C=C(C)Cc1c(C)c(C#N)c2[nH]c3ccccc3n2c1=O,61,0,-12,131*,72
O=C(Nc1ccc(N2CCOCC2)cc1)c1ccc2nc(-c3ccco3)c(-c3ccco3)nc2c1,-5,-10,7,1,1
SMILES,ugtP null kill,PrPC TRFRET,DUSP3 inh,PfHsp40 rescue,Sa RN4220 lethal
O=C(NC(=S)Nc1ccc(S(=O)(=O)Nc2nccs2)cc1)c1ccccc1,91*,7,-4,-1,14
CC1CN(C(C)CO)C(=O)c2cc(NS(=O)(=O)c3ccc(F)cc3)ccc2OC1CN(C)S(=O)(=O)c1cccs1 (stereo not given),3,.,.,.,2
COc1ccc(CC(NC(C)=O)C(=O)NC2CCN(C(=O)c3cccc(Cl)c3)CC2)cc1OC (stereo not given),3,6,53*,-2,3
C#CCNC(=O)C1=CC(c2ccc(Br)cc2)CC(OCCCCO)O1 (stereo not given),4,.,.,.,8
O=C(NNc1ccc(-c2csnn2)cc1)c1ccccc1C(F)(F)F,15,17,9,1,6
Cc1ccc(-n2sc3ccccc3c2=O)cc1,100*,2,0,80*,100*
Cc1nc2c(=O)n(C)c(=O)nc-2n(C)n1,39,25*,-3,-1,37
O=C(CC1S/C(=N/N=Cc2ccco2)NC1=O)Nc1ccccc1 (stereo not given),2,.,.,.,7
O=C1CCCC=CCC(CC(=O)N(CCO)Cc2ccccc2)C(=O)NCCO1 (stereo not given),-5,.,.,.,5
O=C(CN1CCCC1)NC(c1ccccc1)c1ccccc1,11,-5,51*,0,4
CCOC(=O)Nc1ccc2nc3n(c(=O)c2c1)CCCCC3,3,7,12,1,14
CC1(C)N=C(C=NO)CN1O,0,.,.,.,4
O=C(/C=C/c1ccco1)NC(=S)Nc1cccc(-c2nc3ccccc3o2)c1,98*,5,-4,-1,15
CCOC(=O)c1cnc(-n2nc(C)cc2C)nc1NC1CCCC1,.,4,33,163*,.
Cc1ccc(-n2c(SCC(=O)Nc3cccc(S(=O)(=O)NC4=NCCCCC4)c3)nc3ccccc3c2=O)cc1C,-1,5,60*,0,6
C#CCn1cc(C=NNc2nc3ccccc3[nH]2)c2ccccc21,-18,.,.,.,-5
COc1cccc(-c2coc3c(C)c4oc(=O)c(CC(=O)O)c(C)c4cc23)c1,99*,7,44,3,95*
COc1ccccc1N1CCN(C2CCCN(C(=O)c3cscn3)C2)CC1 (stereo not given),.,2,5,1,.
COc1ccc(C=CC(=O)c2ccc([N+](=O)[O-])o2)cc1,93*,.,.,.,18
Cc1ccc(C(=O)NCCN2C3=NCC(C)N3CC2Cc2ccc(O)cc2)cc1Br (stereo not given),-9,.,.,.,0
Cc1onc(-c2c(Cl)cccc2Cl)c1COC(=O)c1ccc(Cl)cc1,89*,3,9,0,5
O=C(CCCOc1ccccc1)Nc1cccc(S(=O)(=O)N2CCCCC2)c1,4,4,.,0,3
O=C(c1cc(COc2ccc3ncccc3c2)on1)N1CCC[C@H]1CO,3,16,53*,-1,4
O=C1CCc2ccccc2N1,6,-5,12,-1,11
CCCCCCC[C@@H](C/C=C/CCC(=O)N(C)C/C(=C/Cl)C/C(=C\C(=O)N1CC(OC)=CC1=O)OC)OC,-23,5,.,37*,4
